Source: PubChem BioAssay (Tox21)
Calls of active or inactive are those of the source. Calls follow the shape of the dose curve; as a rule, active = well fitted curve in the direction sought with a large enough effect in the repeat runs; inconclusive = weak or mixed curves; inactive = flat fitted curve, though single readings scatter.
% is scaled to controls: 0 for no effect and ±100 for the full control effect.

Test: qHTS assay to test for compound auto fluorescence at 535 nm (green) in HepG2 cells (AID 720675)
Conditions: green autofluorescence 485/535 nm, 1 h; series mostly up to 46 µM; fluorescence, % of fluorescein control: at the top concentration
Source text: National Center for Advancing Translational Sciences [NCATS]
NIH Chemical Genomics Center [NCGC]
U.S. Environmental Protection Agency [EPA]
National Institutes of Environmental Health Sciences [NIEHS]
National Toxicology Program [NTP]
U.S. Food and Drug Administration [FDA]
Compound auto fluorescence often interferes with screening of the compound library against various biological targets and signaling pathways. Some of these compounds may have fluorophoric properties. Such properties may interfere with the assay outputs resulting in false positives and/or negatives. To decrease such complications and ensure the compound activities are relevant in terms of biological response, the Tox21 10K compound library was screened for auto fluorescence.
From the fluorophores used as reporter signals in our screening assays, the auto fluorescence equivalencies of compounds against three fluorophores have been evaluated: Triamterene, Fluorescein and Rose Bengal sodium for blue, green and red fluorescence, respectively. The fluorescence intensities were measured using Excitation/Emission wavelengths at 405/460nm, 485/535nm and 540/590nm for blue, green and red labels, respectively. This assay includes the green fluorescence data.
Tox21 Assay Protocol Summary:
2,000 HepG2 cells in 5 uL of culture medium (MEM containing 10% FBS) per well were dispensed into black wall/clear bottom 1536-well plates using a Multidrop Combi Dispenser (ThermoFisher Scientific, Waltham, MA). The assay plates were incubated overnight at 37 C to allow cell attachment to the well bottom, followed by the transfer of 23 nL compound or DMSO vehicle by a pintool work station (Kalypsys , San Diego, CA). After the assay plates were incubated for 1 hr at 37 C and 5% CO2, fluorescence intensities in the assay plates were measured by an Envision (PerkinElmer, Shelton, CT) plate reader using three labels for measuring blue, green and red fluorescence at […] 460, 535 and 590 nm respectively.
In the case of CN1CCN(c2cc3c(cc2F)c(=O)c(C(=O)O)cn3-c2ccc(F)cc2)CC1, the “fluorescence, % of fluorescein control” value is reported as 1.33% (inactive).
In the case of Brc1c(NC2=NCCN2)ccc2nccnc12, the “fluorescence, % of fluorescein control” value is reported as -0.0118% (inactive).
In the case of CO[C@]12C[C@@H](COC(=O)c3cncc(Br)c3)CN(C)[C@@H]1Cc1cn(C)c3cccc2c13, the “fluorescence, % of fluorescein control” value is reported as 0.297% (inactive).
For CN1CCC(=C2c3ccccc3CC(=O)c3sccc32)CC1, the “fluorescence, % of fluorescein control” value was 0.0979% (inactive).
With CCCCCCCCCCCCCC=O the fluorescence, % of fluorescein control was 0.0875% [at 3.72 µM] (inactive).
For CCCC(=O)O[C@]1(C(=O)CO)CC[C@H]2[C@@H]3CCC4=CC(=O)CC[C@]4(C)[C@H]3[C@@H](O)C[C@@]21C, the “fluorescence, % of fluorescein control” value was 0.0132% (inactive).
In the case of CC[N+](C)(C)c1cccc(O)c1, the “fluorescence, % of fluorescein control” value is reported as -0.153% [at 18.6 µM] (inactive).
With C/C=C(\C)C#N the “fluorescence, % of fluorescein control” value was 0.044% [at 91.3 µM] (inactive).
For CCN1CCC[C@H]1CNC(=O)c1cc(S(N)(=O)=O)ccc1OC, the “fluorescence, % of fluorescein control” value was 0.0536% (inactive).
For NC(=O)c1ccc(N)cc1, the “fluorescence, % of fluorescein control” value was -0.0194% [at 91.3 µM] (inactive).
For CO[Si](CCCOCC1CO1)(OC)OC (stereo not given), the outcome was “inactive”.
With CC(C)CNCC(C)C the “fluorescence, % of fluorescein control” value was 0.067% [at 91.3 µM] (inactive).
With O=C(O)CCCl the “fluorescence, % of fluorescein control” value was -0.121% [at 95.7 µM] (inactive).
In the case of CCN(Cc1ccncc1)C(=O)C(CO)c1ccccc1 (stereo not given), the “fluorescence, % of fluorescein control” value is reported as -0.163% (inactive).
With CS(=O)(=O)O the “fluorescence, % of fluorescein control” value was 0.0443% [at 91.3 µM] (inactive).
In the case of Cc1ccc(Cl)cc1Cl, the “fluorescence, % of fluorescein control” value is reported as 0.0928% [at 91.3 µM] (inactive).
With CO/N=C(/C(=O)N[C@@H]1C(=O)N2C(C(=O)OCOC(=O)C(C)(C)C)=C(C)CS[C@H]12)c1csc(N)n1 the “fluorescence, % of fluorescein control” value was -0.0132% (inactive).
For COc1ccccc1OCC(O)CN1CCN(CC(=O)Nc2c(C)cccc2C)CC1 (stereo not given), the “fluorescence, % of fluorescein control” value was -0.0985% (inactive).
In the case of CC(=O)OCC(CCn1cnc2cnc(N)nc21)COC(C)=O, the “fluorescence, % of fluorescein control” value is reported as 0.0255% (inactive).
In the case of O=C1CCCCCCCCCCCN1, the outcome is reported as “inactive”.
With CC(C)NC(=O)NC(C)C the “fluorescence, % of fluorescein control” value was -0.255% [at 91.3 µM] (inactive).
In the case of c1ccc(CC2=NCCN2)cc1, the “fluorescence, % of fluorescein control” value is reported as -0.231% [at 18.6 µM] (inactive).
With CCOc1ccc(C(=O)OCCN(CC)CC)cc1 the “fluorescence, % of fluorescein control” value was -0.0546% (inactive).
For CCO/C([O-])=N/c1c[n+](N2CCOCC2)no1, the “fluorescence, % of fluorescein control” value was 0.0218% [at 18.6 µM] (inactive).
In the case of N[C@@H](C(=O)N[C@@H]1C(=O)N2C(C(=O)O)=C(Cl)CS[C@H]12)c1ccccc1, the “fluorescence, % of fluorescein control” value is reported as 0.424% (inactive).
With COC(=O)C1=C(C)NC(C)=C(C(=O)OC)C1c1ccccc1[N+](=O)[O-] the outcome was “inactive”.
In the case of COC(=O)c1ccc(C)cc1C1=NC(C)(C(C)C)C(=O)N1 (stereo not given), the “fluorescence, % of fluorescein control” value is reported as 0.0076% [at 91.3 µM] (inactive).
With N=C(N)c1ccc(OCCCOc2ccc(C(=N)N)cc2)cc1 the “fluorescence, % of fluorescein control” value was 0.109% (inactive).
In the case of CC(=O)CC(C)(C)C1CCCCC1, the “fluorescence, % of fluorescein control” value is reported as 0.105% [at 91.3 µM] (inactive).
With O=C(CCCN1CCC(O)(c2cccc(C(F)(F)F)c2)CC1)c1ccc(F)cc1 the “fluorescence, % of fluorescein control” value was 0.0292% (inactive).
For CCSC(=O)N(CC(C)C)CC(C)C, the “fluorescence, % of fluorescein control” value was 0.0912% [at 91.3 µM] (inactive).
With CCCCCOC(=O)CCCCC the “fluorescence, % of fluorescein control” value was -0.0268% [at 91.3 µM] (inactive).
With Nc1c[n+](N2CCOCC2)no1 the “fluorescence, % of fluorescein control” value was 0.0479% (inactive).
For COC(=O)c1cc(C(=O)OC)cc(S(=O)(=O)O)c1, the “fluorescence, % of fluorescein control” value was 0.021% [at 91.3 µM] (inactive).
In the case of CCCCNC(=O)NCCCC, the “fluorescence, % of fluorescein control” value is reported as 0.0216% [at 91.3 µM] (inactive).
With Nc1ccccc1S(=O)(=O)O the “fluorescence, % of fluorescein control” value was -0.0391% [at 91.3 µM] (inactive).
For O=[N+]([O-])c1ccc(F)cc1F, the “fluorescence, % of fluorescein control” value was 0.0069% [at 91.3 µM] (inactive).
For O=C1NC(=O)[C@@]2(CCOc3ccc(F)cc32)N1, the “fluorescence, % of fluorescein control” value was 0.0948% (inactive).
For C=CCCCCCCCCC=O, the “fluorescence, % of fluorescein control” value was 0.112% [at 91.3 µM] (inactive).
For O=C(O)Cc1ccc(CCNS(=O)(=O)c2ccc(Cl)cc2)cc1, the “fluorescence, % of fluorescein control” value was -0.0443% (inactive).
